Results: PubChem BioAssay (NCATS)
Results filed as inconclusive are left out. A call without a number means that no potency is given here. Calls of active or inactive are those of the source. The call rests on the fitted dose curve; in most records, active means well fitted inhibition curve with a large enough effect; inconclusive means small, poorly fitted or top-dose-only effect; inactive means flat fitted curve, though single readings scatter.

Assay: qHTS for Inhibitors of Plasmodium falciparum (DD2) proliferation (AID 504314)
Settings: P. falciparum Dd2 in erythrocytes, SYBR Green growth, 72 h; series mostly up to 1.12 µM
Procedure, shortened: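 Infected RBCs, 0.3% parasitemia, 2.5% Hct; compound 72 h, 37C/5% CO2; lyse + SYBR Green I, RT overnight, dark; read ex485/em535; normalize to DMSO and artemisinin 0.29 uM.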
Potency means the concentration at half of the fitted maximal effect.

| Compound | Potency |
| --- | --- |
| C[C@@H]1C[C@](C)(C(=O)c2ccc3ccccc3c2)C=C1c1ccc2ccccc2c1 | inactive |
| O=C(NS(=O)(=O)c1ccc(F)cc1)O[C@@H]1C(=O)c2cc(Br)ccc2O[C@H]1c1ccc2c(c1)OCO2 | inactive |
| COC(=O)CCC(=O)OC1(C)C(=O)C2=CN(Cc3ccc(OC)cc3)C(c3ccc(OC)cc3)=CC2=C(Br)C1=O (stereo not given) | inactive |
| COC(=O)[C@H]1[C@@H](C)N(Cc2ccccc2)C(=O)N[C@H]1c1ccccc1 | inactive |
| CCCCc1nc2c(c3c1C[C@H](C)OC3)CN(S(=O)(=O)c1ccc(Cl)c3nonc13)CC2 | inactive |
| COCCN1C(=O)N[C@@H](c2cccc(F)c2)C(C(=O)OC)=C1C | inactive |
| COC(=O)C1=C(C(=O)OC)[C@@H]2N(C)c3ccc(OC)cc3[C@@]23C[C@@H](C(=O)OC)N(S(=O)(=O)c2ccc(OC)cc2)C3=N1 | inactive |
| C=CCN1c2ccccc2[C@]23C[C@@H](C(=O)OC)N(S(=O)(=O)c4cccs4)C2=NC(C(=O)OC)=C(C(=O)OC)[C@H]13 | inactive |
| COC(=O)C1=C(C(=O)OC)[C@@H]2Nc3ccccc3[C@@]23C[C@@H](C(=O)OC)N(S(=O)(=O)c2cccs2)C3=N1 | inactive |
| COC(=O)[C@@H](NC(=O)N1CCc2nc(-c3ccccc3)c3c(c2C1)CO[C@@H](C)C3)C(C)C | inactive |
| O=C(C=Cc1ccc2c(c1)OCO2)c1ccccc1 | inactive |
| C=CCOC(=O)C(C(C)=O)[C@@H](NC(=O)OC)c1cccc(C(F)(F)F)c1 (stereo not given in full) | inactive |
| CC=Cc1cc2ccccc2c2c(C(=O)OC)c(C(=O)OC)c(C(=O)OC)n12 | inactive |
| CCN1C(=O)[C@@H]2[C@H]3[C@H](O)[C@H](O)CC(=NO[C@@H](C)c4cc(-c5c(C)cc(C)cc5C)no4)[C@@H]3CC[C@H]2C1=O | inactive |
| CCCC[C@]12Cc3cc(OC)c(OC)cc3[C@H](O1)C1=C(O2)C(=O)c2ccccc2C1=O | 3 µM (active) |
| CC#CCN1c2ccccc2[C@]23C[C@@H](C(=O)OC)N(C(C)=O)C2=NC(C(=O)OC)=C(C(=O)OC)[C@H]13 | inactive |
| COC(=O)C[C@H]1c2ccccc2[C@H]2C(=C[C@@H](C)[C@H]3C(=O)N(O)C(=O)[C@H]32)N1C(=O)OC | inactive |
| COC(=O)[C@@]1(C=C2c3ccc(F)cc3[C@@H](OC)[C@@H]2C)[C@@H]2CC=C[C@@H]21 | inactive |
| COC/C=C/C1=CC2=CC(=O)C(C)(OC(=O)c3cnc4ccccc4n3)C(=O)C2=CN1CCOC (stereo not given) | inactive |
| CCCCc1nc2c(c3c1C[C@H](C)OC3)CN(S(=O)(=O)c1ccc3c(c1)OCCN3C)CC2 | inactive |

| Compound | Potency |
| --- | --- |
| CCOC(=O)CN1C(=O)N[C@@H](CCc2ccccc2)C(C(=O)OC)=C1C | inactive |
| COC(=O)CCCC1=CC2=C(c3ccccc3)C(=O)C(C)(OC(=O)C3CCCC3)C(=O)C2=CN1C1CCCC1 (stereo not given) | inactive |
| C=CCNC(=O)N1CCc2nc(COc3ccccc3)c3c(c2C1)CO[C@@H](C)C3 | inactive |
| CC1(C)O[C@@H]2[C@@H](O1)C(c1ccccc1)(c1ccccc1)OP(=O)(O)OC2(c1ccccc1)c1ccccc1 | inactive |
| CC(C)CON=C1C[C@@H](O)[C@@H](O)[C@@H]2[C@H]3C(=O)N(C4CCCCC4)C(=O)[C@@H]3CC[C@H]12 | inactive |
| COC(=O)C1=C(C(=O)OC)[C@@H]2N(C)c3ccc(OC)cc3[C@@]23C[C@@H](C(=O)OC)N(C(C)=O)C3=N1 | inactive |
| C=CCN1c2ccccc2[C@]23C[C@@H](C(=O)OC)N(S(=O)(=O)CCCC)C2=NC(C(=O)OC)=C(C(=O)OC)[C@H]13 | inactive |
| CCCCC1=CC2=CC(=O)C(C)(OC(=O)CC)C(=O)C2=CN1Cc1ccccc1 (stereo not given) | inactive |
| COC(=O)CCC(=O)OC1(C)C(=O)C=C2C=C(C3CC3)N(C3CC3)C=C2C1=O (stereo not given) | inactive |
| COC(=O)CCC(=O)OC1(C)C(=O)C2=CN(CCCCO)C(c3ccc(OC)cc3)=CC2=C(Br)C1=O (stereo not given) | inactive |
| COC(=O)N1CCc2cc(OC)c(OC)cc2C1Cc1ccc(OC)cc1 (stereo not given) | inactive |
| C=C(C)C(=O)c1ccc2c(c1)OCO2 | inactive |
| COC(=O)c1ccccc1S(=O)(=O)N1CCc2nc(COc3ccccc3)c3c(c2C1)CO[C@@H](C)C3 | inactive |
| C=CCN1c2ccccc2[C@]23C[C@@H](C(=O)OC)N=C2NC(C(=O)OC)=C(C(=O)OC)[C@H]13 | inactive |
| C[C@@H](c1ccccc1)N1C(=O)[C@@H]2[C@H]3[C@H](O)[C@H](O)CC(=NNC(=O)OCc4ccccc4)[C@@H]3CC[C@H]2C1=O | inactive |
| C=CCN1c2ccccc2[C@]23C[C@@H](C(=O)OC)N(C(=O)C4CCC4)C2=NC(C(=O)OC)=C(C(=O)OC)[C@H]13 | inactive |
| C=C[C@@]1(C)CC[C@H](O)[C@H]2C(=O)CCC[C@H]21 | inactive |
| C=CCN1c2ccccc2[C@]23C[C@@H](C(=O)OC)N(C(=O)COCc4ccccc4)C2=NC(C(=O)OC)=C(C(=O)OC)[C@H]13 | inactive |
| COC(=O)C1=C(C(=O)OC)[C@@H]2N(C)c3ccc(OC)cc3[C@@]23C[C@@H](C(=O)OC)N(S(=O)(=O)c2ccc4c(c2)OCCN4C)C3=N1 | inactive |
| COC(=O)C1(C(=O)OC)CC(CO)C(=O)[C@@H]1c1ccccc1 (stereo not given in full) | inactive |
